# Measured values published in the supplement of paper PMC11732987, “Enantioselective OTUD7B fragment discovery through chemoproteomics screening and high-throughput optimisation” (Communications Chemistry, 2025).
# Values without a mark were called inactive.
# Tests used:
# Assay in all cases: log2 ratio of Biotin-Ahx-Ub-VS probe labelling (fragment/DMSO); higher = less target engagement (more negative = stronger competition), active = hit call of the paper (q ≤ 0.05, log2 ratio ≤ -1)
# Conditions in all cases: compound concentration: 200 uM; treatment time: 3 h
# USP42 = molecular target: T1, USP42 (UniProt Q9H9J4)
# T1 sequence (whole entry): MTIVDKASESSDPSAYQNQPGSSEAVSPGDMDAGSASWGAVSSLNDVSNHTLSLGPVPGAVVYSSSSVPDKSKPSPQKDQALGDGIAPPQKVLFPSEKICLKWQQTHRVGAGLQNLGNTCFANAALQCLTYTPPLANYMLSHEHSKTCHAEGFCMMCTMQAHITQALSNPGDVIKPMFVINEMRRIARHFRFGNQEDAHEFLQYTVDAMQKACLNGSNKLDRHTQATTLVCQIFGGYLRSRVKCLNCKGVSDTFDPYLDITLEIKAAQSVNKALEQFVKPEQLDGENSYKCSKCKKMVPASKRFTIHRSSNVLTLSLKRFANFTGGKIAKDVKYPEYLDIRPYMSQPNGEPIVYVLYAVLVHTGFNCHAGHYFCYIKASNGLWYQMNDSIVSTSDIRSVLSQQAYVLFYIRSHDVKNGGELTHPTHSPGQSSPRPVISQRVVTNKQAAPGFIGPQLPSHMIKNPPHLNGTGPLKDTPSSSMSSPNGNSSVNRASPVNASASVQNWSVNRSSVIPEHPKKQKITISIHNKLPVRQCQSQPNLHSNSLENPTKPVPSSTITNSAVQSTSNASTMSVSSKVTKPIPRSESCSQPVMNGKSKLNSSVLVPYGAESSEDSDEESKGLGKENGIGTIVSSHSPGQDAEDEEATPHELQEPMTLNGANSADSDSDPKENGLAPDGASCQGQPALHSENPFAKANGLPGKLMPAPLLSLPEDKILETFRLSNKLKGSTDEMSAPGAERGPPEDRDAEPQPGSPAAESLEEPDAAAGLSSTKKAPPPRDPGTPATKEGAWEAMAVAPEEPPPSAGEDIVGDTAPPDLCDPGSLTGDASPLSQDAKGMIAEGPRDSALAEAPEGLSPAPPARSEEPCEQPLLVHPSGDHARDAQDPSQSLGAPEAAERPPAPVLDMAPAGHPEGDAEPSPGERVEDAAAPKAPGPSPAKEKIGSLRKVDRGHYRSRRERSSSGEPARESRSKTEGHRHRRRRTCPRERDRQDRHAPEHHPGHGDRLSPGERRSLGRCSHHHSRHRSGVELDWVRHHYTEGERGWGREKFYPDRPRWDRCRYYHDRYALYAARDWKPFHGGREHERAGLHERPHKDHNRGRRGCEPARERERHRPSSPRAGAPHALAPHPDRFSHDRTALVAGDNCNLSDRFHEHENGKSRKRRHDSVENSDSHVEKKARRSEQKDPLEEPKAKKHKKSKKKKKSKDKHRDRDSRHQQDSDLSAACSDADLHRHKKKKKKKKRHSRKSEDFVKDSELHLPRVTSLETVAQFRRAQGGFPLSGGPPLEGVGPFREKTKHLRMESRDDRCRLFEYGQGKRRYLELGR
# Outline: (§1)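 The table lists average log2 ratios of fragment over vehicle, from an unpaired t-test on global-median-normalised Spectronaut label-free quantities. Proteins with ≥2 unique peptides were used. Samples were HEK293T lysate (495 µg) treated in triplicate with fragment at 200 µM or vehicle for 3 h, then with Biotin-Ahx-Ub-VS (0.5 µM final) for 1 h, with labelled DUBs NeutrAvidin-enriched and run by diaPASEF LC-MS/MS.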
# USP46 = USP46 (UniProt P62068)
# Outline: as §1
# USP47 = molecular target: T2, USP47 (UniProt Q96K76)
# T2 sequence (whole entry): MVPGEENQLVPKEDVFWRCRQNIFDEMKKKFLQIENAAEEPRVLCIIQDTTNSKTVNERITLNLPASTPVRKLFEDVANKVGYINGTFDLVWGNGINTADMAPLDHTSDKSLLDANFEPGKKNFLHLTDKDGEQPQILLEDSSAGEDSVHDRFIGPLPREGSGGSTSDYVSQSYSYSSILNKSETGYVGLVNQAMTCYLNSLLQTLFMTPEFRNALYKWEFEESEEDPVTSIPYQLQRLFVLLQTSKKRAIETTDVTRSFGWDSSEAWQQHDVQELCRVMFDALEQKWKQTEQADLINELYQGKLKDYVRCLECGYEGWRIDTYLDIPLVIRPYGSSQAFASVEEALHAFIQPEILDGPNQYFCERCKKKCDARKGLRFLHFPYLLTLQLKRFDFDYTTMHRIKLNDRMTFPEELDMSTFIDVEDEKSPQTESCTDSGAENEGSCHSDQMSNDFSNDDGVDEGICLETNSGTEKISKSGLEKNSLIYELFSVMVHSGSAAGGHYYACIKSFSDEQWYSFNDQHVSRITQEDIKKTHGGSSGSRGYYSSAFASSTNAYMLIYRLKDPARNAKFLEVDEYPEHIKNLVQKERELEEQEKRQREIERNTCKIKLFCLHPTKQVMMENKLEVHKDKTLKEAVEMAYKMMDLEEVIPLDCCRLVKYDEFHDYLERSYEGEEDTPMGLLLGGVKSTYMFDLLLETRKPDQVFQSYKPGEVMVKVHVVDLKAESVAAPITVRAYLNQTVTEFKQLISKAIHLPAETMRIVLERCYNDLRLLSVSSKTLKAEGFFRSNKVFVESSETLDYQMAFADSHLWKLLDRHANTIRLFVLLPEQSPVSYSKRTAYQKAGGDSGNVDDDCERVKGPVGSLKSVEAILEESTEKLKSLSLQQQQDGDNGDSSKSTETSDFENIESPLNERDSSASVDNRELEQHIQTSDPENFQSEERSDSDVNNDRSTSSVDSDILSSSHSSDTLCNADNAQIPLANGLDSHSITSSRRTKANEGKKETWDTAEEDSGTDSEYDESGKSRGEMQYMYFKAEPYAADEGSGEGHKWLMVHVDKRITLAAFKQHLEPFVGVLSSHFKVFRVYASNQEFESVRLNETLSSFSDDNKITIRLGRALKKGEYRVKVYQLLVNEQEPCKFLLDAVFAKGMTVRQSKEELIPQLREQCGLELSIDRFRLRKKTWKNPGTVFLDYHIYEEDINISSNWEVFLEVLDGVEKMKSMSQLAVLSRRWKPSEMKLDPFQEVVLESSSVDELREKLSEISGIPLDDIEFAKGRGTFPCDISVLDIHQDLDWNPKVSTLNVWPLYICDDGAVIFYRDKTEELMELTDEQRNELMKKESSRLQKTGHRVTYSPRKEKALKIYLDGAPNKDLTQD
# Outline: as §1
# USP48 = molecular target: T3, USP48 (UniProt Q86UV5)
# T3 sequence (whole entry): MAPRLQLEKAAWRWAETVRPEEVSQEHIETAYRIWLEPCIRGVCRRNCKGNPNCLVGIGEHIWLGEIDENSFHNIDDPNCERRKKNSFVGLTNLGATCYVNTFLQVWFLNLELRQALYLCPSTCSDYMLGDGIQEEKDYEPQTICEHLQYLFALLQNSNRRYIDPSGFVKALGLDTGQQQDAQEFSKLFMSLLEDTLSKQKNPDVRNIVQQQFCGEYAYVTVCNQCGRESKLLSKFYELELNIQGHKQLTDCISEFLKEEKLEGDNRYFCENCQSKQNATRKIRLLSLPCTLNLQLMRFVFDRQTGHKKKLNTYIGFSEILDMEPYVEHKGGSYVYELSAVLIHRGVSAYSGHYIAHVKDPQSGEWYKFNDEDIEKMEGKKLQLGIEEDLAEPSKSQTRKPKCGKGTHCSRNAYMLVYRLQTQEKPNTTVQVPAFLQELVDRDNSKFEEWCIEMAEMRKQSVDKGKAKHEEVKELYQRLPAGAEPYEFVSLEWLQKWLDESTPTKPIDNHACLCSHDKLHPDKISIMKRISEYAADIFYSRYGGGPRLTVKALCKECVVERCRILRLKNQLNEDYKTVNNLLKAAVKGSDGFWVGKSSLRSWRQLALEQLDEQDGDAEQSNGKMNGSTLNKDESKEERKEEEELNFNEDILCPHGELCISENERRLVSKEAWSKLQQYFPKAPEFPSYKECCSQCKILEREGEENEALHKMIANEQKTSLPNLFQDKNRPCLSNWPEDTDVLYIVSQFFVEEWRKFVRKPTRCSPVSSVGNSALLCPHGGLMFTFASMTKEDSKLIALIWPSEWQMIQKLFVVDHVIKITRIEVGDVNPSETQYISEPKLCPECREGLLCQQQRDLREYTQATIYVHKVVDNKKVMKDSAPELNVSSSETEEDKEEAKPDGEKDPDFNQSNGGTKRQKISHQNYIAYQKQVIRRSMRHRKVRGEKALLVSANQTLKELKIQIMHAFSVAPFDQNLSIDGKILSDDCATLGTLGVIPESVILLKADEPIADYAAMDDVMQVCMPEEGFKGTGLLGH
# Outline: as §1
# USP5 = molecular target: T4, USP5 (UniProt P45974)
# T4 sequence (whole entry): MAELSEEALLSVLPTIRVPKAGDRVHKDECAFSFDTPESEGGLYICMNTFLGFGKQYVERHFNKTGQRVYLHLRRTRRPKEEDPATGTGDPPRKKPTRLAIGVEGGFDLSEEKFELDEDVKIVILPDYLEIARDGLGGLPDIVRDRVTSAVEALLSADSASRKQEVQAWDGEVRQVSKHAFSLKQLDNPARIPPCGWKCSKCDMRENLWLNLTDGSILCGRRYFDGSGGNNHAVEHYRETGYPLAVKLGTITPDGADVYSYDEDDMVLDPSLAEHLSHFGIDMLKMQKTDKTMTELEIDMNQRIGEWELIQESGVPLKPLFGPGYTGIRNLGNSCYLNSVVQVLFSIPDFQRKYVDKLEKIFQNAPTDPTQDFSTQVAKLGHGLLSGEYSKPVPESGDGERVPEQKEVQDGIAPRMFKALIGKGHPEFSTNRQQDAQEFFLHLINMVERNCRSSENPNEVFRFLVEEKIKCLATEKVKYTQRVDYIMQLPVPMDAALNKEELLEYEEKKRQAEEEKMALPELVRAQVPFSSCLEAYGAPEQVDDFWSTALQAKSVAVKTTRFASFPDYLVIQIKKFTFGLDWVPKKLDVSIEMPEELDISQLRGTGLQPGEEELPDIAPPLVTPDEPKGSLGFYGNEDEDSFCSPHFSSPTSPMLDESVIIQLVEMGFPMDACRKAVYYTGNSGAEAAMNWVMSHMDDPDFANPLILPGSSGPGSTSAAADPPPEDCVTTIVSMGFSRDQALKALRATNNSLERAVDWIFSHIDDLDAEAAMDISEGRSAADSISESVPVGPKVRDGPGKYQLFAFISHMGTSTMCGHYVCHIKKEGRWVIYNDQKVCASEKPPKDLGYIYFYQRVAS
# Outline: as §1
# USP54 = USP54 (UniProt Q70EL1)
# Outline: as §1
# USP7 = USP7 (UniProt Q93009)
# Outline: as §1
# USP8 = molecular target: T5, USP8 (UniProt P40818)
# T5 sequence (whole entry): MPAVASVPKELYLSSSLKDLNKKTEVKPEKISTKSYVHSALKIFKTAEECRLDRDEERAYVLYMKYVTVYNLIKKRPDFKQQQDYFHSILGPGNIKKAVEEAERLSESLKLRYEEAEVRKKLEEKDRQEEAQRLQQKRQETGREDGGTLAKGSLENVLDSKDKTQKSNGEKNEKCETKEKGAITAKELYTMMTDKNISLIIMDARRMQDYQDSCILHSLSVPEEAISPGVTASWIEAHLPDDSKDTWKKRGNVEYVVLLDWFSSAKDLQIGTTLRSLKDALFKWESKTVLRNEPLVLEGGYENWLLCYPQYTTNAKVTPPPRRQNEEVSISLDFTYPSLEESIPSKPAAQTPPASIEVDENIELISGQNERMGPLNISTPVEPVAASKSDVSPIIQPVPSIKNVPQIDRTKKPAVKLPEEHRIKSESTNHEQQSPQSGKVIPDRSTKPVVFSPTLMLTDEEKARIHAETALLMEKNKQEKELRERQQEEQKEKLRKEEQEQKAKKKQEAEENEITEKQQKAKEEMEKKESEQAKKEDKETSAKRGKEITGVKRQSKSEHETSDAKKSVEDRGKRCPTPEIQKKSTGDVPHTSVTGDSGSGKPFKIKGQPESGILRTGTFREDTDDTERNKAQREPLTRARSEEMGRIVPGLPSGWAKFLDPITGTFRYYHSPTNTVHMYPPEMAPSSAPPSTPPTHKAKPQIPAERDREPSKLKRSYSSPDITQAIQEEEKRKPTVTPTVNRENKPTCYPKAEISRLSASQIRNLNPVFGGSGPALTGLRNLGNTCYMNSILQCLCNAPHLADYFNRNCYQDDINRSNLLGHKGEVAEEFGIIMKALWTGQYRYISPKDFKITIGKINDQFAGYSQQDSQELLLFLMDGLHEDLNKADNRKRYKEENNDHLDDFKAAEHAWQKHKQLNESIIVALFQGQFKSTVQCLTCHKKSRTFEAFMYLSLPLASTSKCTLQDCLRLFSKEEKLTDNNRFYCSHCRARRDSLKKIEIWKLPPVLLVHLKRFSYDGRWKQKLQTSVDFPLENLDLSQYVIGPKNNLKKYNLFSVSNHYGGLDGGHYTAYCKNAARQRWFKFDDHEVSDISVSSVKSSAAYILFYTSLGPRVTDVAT
# Outline: as §1
# USP9X = USP9X (UniProt Q93008)
# Outline: as §1
# UniProt O00487 = molecular target: UniProt O00487
# Outline: as §1
# USP7, sequence (Q93009 whole entry, looked up): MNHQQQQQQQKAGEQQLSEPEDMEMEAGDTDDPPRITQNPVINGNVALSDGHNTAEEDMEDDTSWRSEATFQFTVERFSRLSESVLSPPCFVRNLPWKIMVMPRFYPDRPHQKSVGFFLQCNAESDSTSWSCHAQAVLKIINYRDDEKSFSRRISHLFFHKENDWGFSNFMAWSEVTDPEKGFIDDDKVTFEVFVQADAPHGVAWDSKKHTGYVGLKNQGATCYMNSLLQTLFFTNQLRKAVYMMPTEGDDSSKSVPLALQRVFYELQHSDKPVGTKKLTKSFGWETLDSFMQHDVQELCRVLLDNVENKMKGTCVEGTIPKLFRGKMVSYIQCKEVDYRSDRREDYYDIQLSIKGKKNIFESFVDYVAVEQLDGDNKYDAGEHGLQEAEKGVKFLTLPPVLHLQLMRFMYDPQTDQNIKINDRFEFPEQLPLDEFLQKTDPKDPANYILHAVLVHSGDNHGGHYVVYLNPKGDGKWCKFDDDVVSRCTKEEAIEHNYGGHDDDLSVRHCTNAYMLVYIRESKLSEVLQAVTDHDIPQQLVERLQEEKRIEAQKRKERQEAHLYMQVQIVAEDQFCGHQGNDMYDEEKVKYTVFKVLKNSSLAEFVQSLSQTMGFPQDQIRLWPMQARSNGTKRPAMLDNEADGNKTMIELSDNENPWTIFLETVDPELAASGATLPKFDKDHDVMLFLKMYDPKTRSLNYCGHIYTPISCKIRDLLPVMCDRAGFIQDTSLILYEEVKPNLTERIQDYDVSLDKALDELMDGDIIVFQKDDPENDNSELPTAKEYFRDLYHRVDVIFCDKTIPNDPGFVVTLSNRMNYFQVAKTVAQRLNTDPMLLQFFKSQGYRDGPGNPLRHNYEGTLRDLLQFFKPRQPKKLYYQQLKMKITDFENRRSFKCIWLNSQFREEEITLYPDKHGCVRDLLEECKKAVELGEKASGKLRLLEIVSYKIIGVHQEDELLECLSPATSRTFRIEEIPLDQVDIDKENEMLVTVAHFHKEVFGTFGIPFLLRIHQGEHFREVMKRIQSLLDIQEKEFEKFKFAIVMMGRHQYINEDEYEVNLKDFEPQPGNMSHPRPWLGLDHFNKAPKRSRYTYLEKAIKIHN
# USP9X, sequence (Q93008 whole entry): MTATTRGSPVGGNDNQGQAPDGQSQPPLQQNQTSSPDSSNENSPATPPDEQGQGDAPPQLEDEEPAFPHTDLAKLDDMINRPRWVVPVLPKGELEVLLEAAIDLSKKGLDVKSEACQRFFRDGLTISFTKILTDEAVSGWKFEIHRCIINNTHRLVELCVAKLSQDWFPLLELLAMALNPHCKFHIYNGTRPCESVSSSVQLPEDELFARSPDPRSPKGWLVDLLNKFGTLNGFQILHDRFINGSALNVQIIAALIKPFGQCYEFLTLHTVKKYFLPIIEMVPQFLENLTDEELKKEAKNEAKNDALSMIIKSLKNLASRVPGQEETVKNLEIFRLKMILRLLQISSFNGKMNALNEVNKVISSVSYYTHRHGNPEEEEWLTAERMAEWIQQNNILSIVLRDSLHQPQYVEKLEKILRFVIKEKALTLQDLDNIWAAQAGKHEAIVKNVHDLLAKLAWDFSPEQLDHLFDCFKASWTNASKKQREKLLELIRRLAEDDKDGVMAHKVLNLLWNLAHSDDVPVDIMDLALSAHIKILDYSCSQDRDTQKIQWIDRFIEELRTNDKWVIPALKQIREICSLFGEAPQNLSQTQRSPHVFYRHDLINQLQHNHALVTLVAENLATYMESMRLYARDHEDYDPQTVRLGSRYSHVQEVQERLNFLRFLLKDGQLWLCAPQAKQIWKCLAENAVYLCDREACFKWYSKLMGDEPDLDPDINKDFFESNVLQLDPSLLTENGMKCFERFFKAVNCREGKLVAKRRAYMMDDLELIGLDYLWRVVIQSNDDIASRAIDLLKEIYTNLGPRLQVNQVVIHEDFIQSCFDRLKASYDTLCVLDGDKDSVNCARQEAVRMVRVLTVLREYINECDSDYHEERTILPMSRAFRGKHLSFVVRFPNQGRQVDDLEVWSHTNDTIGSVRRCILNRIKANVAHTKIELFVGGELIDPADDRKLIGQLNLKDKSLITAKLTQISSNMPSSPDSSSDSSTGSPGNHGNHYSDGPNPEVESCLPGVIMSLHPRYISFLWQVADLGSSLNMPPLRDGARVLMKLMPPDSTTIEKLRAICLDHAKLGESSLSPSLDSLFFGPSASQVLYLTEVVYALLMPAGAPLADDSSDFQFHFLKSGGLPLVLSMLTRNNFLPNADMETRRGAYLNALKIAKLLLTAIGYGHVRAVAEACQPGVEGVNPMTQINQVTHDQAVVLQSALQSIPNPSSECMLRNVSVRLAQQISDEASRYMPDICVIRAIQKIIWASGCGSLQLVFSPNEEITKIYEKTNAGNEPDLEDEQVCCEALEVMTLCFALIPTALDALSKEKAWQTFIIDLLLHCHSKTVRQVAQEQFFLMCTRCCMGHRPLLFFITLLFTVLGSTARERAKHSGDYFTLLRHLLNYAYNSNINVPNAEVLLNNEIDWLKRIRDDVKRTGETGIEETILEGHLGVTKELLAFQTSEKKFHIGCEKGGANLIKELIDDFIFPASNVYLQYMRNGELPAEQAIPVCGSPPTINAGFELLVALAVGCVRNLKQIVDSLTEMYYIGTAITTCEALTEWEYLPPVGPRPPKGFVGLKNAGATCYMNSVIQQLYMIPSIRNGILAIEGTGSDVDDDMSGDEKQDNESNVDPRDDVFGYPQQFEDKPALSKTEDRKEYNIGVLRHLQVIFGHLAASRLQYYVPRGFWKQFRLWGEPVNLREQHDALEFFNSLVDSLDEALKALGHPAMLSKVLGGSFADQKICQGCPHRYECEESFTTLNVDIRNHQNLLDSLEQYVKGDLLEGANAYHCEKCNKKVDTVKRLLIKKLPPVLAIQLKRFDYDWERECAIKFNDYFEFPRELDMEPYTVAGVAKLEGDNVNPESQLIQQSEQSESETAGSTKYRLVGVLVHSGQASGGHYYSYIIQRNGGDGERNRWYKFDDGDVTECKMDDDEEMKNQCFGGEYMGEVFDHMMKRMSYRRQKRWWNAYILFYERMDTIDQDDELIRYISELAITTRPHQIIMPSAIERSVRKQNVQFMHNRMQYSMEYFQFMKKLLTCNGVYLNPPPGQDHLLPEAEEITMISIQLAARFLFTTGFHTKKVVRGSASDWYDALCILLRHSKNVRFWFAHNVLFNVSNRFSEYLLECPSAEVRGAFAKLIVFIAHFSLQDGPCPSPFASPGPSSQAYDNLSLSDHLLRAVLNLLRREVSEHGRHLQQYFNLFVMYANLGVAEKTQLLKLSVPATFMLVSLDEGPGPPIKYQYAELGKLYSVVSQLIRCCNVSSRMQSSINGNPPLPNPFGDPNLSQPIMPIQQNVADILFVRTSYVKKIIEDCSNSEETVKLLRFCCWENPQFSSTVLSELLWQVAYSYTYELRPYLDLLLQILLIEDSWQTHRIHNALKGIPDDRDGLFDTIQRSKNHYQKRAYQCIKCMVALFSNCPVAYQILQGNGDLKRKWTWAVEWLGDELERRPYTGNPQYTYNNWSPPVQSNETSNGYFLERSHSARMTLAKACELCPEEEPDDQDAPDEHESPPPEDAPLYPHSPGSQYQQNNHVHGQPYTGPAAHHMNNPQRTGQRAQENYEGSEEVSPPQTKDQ
# USP46, sequence (P62068 whole entry): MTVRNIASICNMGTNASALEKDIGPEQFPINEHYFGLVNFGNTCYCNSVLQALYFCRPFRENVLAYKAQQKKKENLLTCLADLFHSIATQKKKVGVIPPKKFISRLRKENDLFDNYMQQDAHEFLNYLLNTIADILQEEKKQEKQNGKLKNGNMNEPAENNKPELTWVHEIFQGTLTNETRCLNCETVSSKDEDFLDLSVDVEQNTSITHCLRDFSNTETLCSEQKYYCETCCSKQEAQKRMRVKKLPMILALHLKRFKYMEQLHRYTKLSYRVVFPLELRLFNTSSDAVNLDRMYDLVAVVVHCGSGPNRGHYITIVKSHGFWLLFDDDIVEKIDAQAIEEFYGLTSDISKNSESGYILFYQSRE
# UniProt O00487, sequence (O00487 whole entry): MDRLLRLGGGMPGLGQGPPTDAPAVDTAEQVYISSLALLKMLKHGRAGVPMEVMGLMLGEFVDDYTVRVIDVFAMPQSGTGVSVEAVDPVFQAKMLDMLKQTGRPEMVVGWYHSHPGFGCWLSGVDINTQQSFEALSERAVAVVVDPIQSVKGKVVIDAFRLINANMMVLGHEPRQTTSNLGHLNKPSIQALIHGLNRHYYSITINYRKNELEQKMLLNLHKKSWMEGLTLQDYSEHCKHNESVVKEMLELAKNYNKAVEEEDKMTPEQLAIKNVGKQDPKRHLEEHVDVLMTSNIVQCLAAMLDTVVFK
SMILES,log2 ratio of Biotin-Ahx-Ub-VS probe labelling (USP42),log2 ratio of Biotin-Ahx-Ub-VS probe labelling (USP46),log2 ratio of Biotin-Ahx-Ub-VS probe labelling (USP47),log2 ratio of Biotin-Ahx-Ub-VS probe labelling (USP48),log2 ratio of Biotin-Ahx-Ub-VS probe labelling (USP5),log2 ratio of Biotin-Ahx-Ub-VS probe labelling (USP54),log2 ratio of Biotin-Ahx-Ub-VS probe labelling (USP7),log2 ratio of Biotin-Ahx-Ub-VS probe labelling (USP8),log2 ratio of Biotin-Ahx-Ub-VS probe labelling (USP9X),log2 ratio of Biotin-Ahx-Ub-VS probe labelling (UniProt O00487)
O=C(CCl)N1CCOC2(CCC2)CC1,-0.307,0.0174,-0.785,-0.374,0.235,-0.505,-0.145,-0.275,-0.0935,0.0511
O=C(CCl)N1CCc2nc[nH]c2C1c1ccc(Cl)cc1 (stereo not given),-0.0471,-0.363,-0.614,-1.05 (active),-0.146,0.015,-1.31 (active),0.126,-0.619,0.0187
